{"source": "PubChem BioAssay (NCI)", "note": "About 79,000 compounds went through this panel and 15% of them were active in at least one assay; those are over-represented in the sample as a whole. Unmarked numbers belong to inactive results. Active and inactive are the calls of the source. No stated cut-off is given here; in the data, active means growth inhibition above about 70%; inactive means the rest."}
{"experiment": "NCI Yeast Anticancer Drug Screen. Data for the mgt1 strain (AID 153)", "conditions": "S. cerevisiae mgt1 mutant growth inhibition; at 100.0 µM; active compounds read high", "outline": "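Vehicle-normalized growth inhibition is determined in mgt1 yeast, a strain selected for a defined alteration in DNA repair or cell cycle control.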"}
{"smiles": "C[N+](C)([O-])CCCNc1c2ccccc2nc2cccc([N+](=O)[O-])c12", "growth inhibition": "93% (active)"}
{"smiles": "O=C(c1cc(=O)c2ccc(O)cc2o1)c1ccc(Cl)cc1Cl", "growth inhibition": "90% (active)"}
{"smiles": "CCCNC(=O)OCc1c(COC(=O)NCCC)c(-c2ccc(Cl)c(Cl)c2)n2c1CCC2", "growth inhibition": "50%"}
{"smiles": "O=C(Cc1ccccc1)NN1C(=O)C(Cl)C1c1cc(Br)cc(Br)c1O", "note": "(stereo not drawn)", "growth inhibition": "91% (active)"}
{"smiles": "CCOC(=O)C(Cc1c2ccccc2cc2ccccc12)(NC(C)=O)C(=O)OCC", "growth inhibition": "-4%"}
{"smiles": "O=[N+]([O-])/C=C/c1cc2ccc3ccccc3c2[nH]1", "growth inhibition": "93% (active)"}
{"smiles": "Fc1ccc(Nc2ccc3ccccc3c2)cc1", "growth inhibition": "94% (active)"}
{"smiles": "O=S1(=O)CCC2=CC(C(F)(F)F)=CC(C(F)(F)F)=CN21", "growth inhibition": "98% (active)"}
{"smiles": "O=C(Cc1ccccc1)NNc1nc(NNC(=O)c2ccncc2)nc(Nc2ccc([N+](=O)[O-])cc2)n1", "growth inhibition": "56%"}
{"smiles": "CCCCS/C(=C(/C#N)C(N)=O)c1cc2c([nH]1)CCCC2", "growth inhibition": "49%"}
{"smiles": "O=C(O)c1ccccc1C(=O)OC1CCc2ccccc2C1", "note": "(stereo not drawn)", "growth inhibition": "5%"}
{"smiles": "CCOC(=O)/C(=C\\c1cccc(C)c1)C(C)=O", "growth inhibition": "99% (active)"}
{"smiles": "NC(=S)N/N=C1\\c2ccccc2CCC1CCC1(O)CCc2ccccc2C1=O", "note": "(stereo not drawn)", "growth inhibition": "84% (active)"}
{"smiles": "Cc1cccc2c(Cl)c3cccc(C)c3nc12", "growth inhibition": "-10%"}
{"smiles": "Nc1ccc2c(c1)C(=O)c1c(F)cccc1-2", "growth inhibition": "74% (active)"}
{"smiles": "N#CSCC1COc2ccccc2O1", "note": "(stereo not drawn)", "growth inhibition": "97% (active)"}
{"smiles": "Cc1ccc(S(=O)(=O)NC(=O)C2C(=O)CC3(CCCCC3)CC2=O)cc1", "growth inhibition": "85% (active)"}
{"smiles": "CC1=NN(C(=O)c2ccccc2O)C(=O)/C1=C/c1ccco1", "growth inhibition": "96% (active)"}
